# Assay results published in PubChem BioAssay (NCI).
# This is part of a sample that, as a whole, favours compounds with a hit. Of some 79,000 tested, about 15% had one in any assay. Values without a mark were called inactive. Activity calls are given as the source filed them. Cut-off read from the data, not from the text of the source: active = growth inhibition above about 70%; inactive = the rest.
# Columns and labels:
# [1] = NCI Yeast Anticancer Drug Screen. Data for the rad52 strain (AID 147);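 note: 0% = growth of vehicle-treated control cultures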; settings: S. cerevisiae rad52 mutant growth inhibition, active compounds read high
# Outline: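 Vehicle-treated cultures served as the reference for growth inhibition of compound-exposed yeast bearing a DNA repair mutation.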
# [2] = NCI Yeast Anticancer Drug Screen. Data for the rad50EPP+ strain (AID 151);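 note: 0% = growth of vehicle-treated control cultures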; settings: S. cerevisiae rad50 mutant strain, active compounds read high
# Outline: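 In this screen, rad50EPP+ yeast were exposed to compounds. Growth inhibition was scored against vehicle-treated controls.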
# [3] = NCI Yeast Anticancer Drug Screen. Data for the mgt1 strain (AID 153); settings: S. cerevisiae mgt1 mutant growth inhibition, active compounds read high
# Outline: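 mgt1 strain exposed; growth vs vehicle control recorded as inhibition.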
# [4] = NCI Yeast Anticancer Drug Screen. Data for the rad50 strain (AID 155);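 note: 0% = growth of vehicle-only cultures of the same strain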; settings: S. cerevisiae rad50 strain growth inhibition, active compounds read high
# Outline: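 Relative growth inhibition (compound vs vehicle) was measured in yeast with a defined repair-gene alteration.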
# [5] = NCI Yeast Anticancer Drug Screen. Data for the mec2-1 strain (AID 157); settings: S. cerevisiae mec2-1 strain, active compounds read high
# Outline: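 Vehicle-treated cultures served as reference for growth inhibition of compound-exposed mec2-1 yeast.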
# [6] = NCI Yeast Anticancer Drug Screen. Data for the rad14 strain (AID 159);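 note: 0% = growth of vehicle-treated control cultures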; settings: S. cerevisiae rad14 strain growth inhibition, active compounds read high
# Outline: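 Screen for anticancer potential: a yeast strain altered in DNA damage repair is grown with compound, and reduced growth is quantified against vehicle controls.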
# [7] = NCI Yeast Anticancer Drug Screen. Data for the sgs1 mgt1 strain (AID 161);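 note: 0% = growth of cultures given vehicle only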; settings: S. cerevisiae sgs1 mgt1 strain, active compounds read high
# Outline: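 Genetically altered yeast, compound exposure, growth inhibition relative to vehicle.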
# [8] = NCI Yeast Anticancer Drug Screen. Data for the CLN2oe strain (AID 163);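 note: 0% = growth of vehicle-only control cultures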; settings: S. cerevisiae CLN2oe strain, active compounds read high
# Outline: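 Inhibition relative to vehicle-treated yeast is reported. Cells: strain with genetic alteration in cell-cycle control, grown with compound.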
# [9] = NCI Yeast Anticancer Drug Screen. Data for the cln2 rad14 strain (AID 165);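 note: 0% = growth equal to vehicle treated cultures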; settings: S. cerevisiae cln2 rad14 strain, active compounds read high
# Outline: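 Each compound was tested on cln2 rad14 yeast. Inhibition of growth was calculated against vehicle-exposed controls.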
# [10] = NCI Yeast Anticancer Drug Screen. Data for the bub3 strain (AID 167); settings: S. cerevisiae bub3 mutant strain, active compounds read high
# Outline: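 Screening used yeast with an engineered genetic alteration affecting cell cycle control. Compound-exposed cultures were compared with vehicle cultures, and reduced growth was taken as inhibition.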
# [11] = NCI Yeast Anticancer Drug Screen. Data for the wt2 strain (AID 169);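 note: 0% = growth of vehicle-treated yeast cultures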; settings: S. cerevisiae wt2 strain growth inhibition, active compounds read high
# Outline: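 Inhibition of yeast growth was determined after compound treatment, normalised to controls receiving only vehicle.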
# [12] = NCI Yeast Anticancer Drug Screen. Data for the sgs1 strain (AID 173);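 note: 0% = growth of vehicle-only control cultures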; settings: S. cerevisiae sgs1 mutant, active compounds read high
# Outline: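 Screen format: yeast with repair or checkpoint alterations, compound exposure, growth read relative to vehicle.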
# [13] = NCI Yeast Anticancer Drug Screen. Data for the mlh1 rad18 strain (AID 175); settings: S. cerevisiae mlh1 rad18 strain growth inhibition, active compounds read high
# Outline: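 Vehicle-treated cultures served as the reference for growth inhibition in a yeast strain carrying DNA damage repair alterations exposed to each compound.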
# [14] = NCI Yeast Anticancer Drug Screen. Data for the rad18 strain (AID 177); settings: S. cerevisiae rad18 mutant growth inhibition, active compounds read high
# Outline: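 Test articles were incubated with altered yeast defective in DNA damage repair. Results are given as inhibition of growth versus vehicle.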
# [15] = NCI Yeast Anticancer Drug Screen. Data for the wt1 strain (AID 149);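 note: 0% = growth of vehicle-treated wt1 cultures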; settings: S. cerevisiae wt1 strain (SPY 50644) growth inhibition, active compounds read high
# Outline: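 Using yeast strain wt1, compound-induced growth inhibition was determined against vehicle-treated cultures.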
# [16] = NCI Yeast Anticancer Drug Screen. Data for the mlh1 strain (AID 171);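 note: 0% = growth of vehicle-treated control cultures of the same strain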; settings: S. cerevisiae mlh1 strain growth inhibition, active compounds read high
# Outline: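 Vehicle-normalised growth inhibition of a repair- or checkpoint-altered yeast strain following compound treatment.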
# [17] = at 5.0 µM (retest, dose inferred, filed as 0.5)
# [18] = at 50.0 µM (retest, dose inferred, filed as 5.0)
smiles,measurement,setting,value
O=C1CC(C(O)(C(F)(F)F)C(F)(F)Cl)CCC1C(O)(C(F)(F)F)C(F)(F)Cl (stereo unspecified),growth inhibition,[1]; at 1.2 µM,54%
same,growth inhibition,[1]; at 3.7 µM,46%
same,growth inhibition,[1]; at 11.0 µM,72% (active)
same,growth inhibition,[1]; at 33.0 µM,93% (active)
same,growth inhibition,[1]; at 100.0 µM,97% (active)
same,growth inhibition,[2]; at 1.2 µM,12%
same,growth inhibition,[2]; at 3.7 µM,24%
same,growth inhibition,[2]; at 11.0 µM,38%
same,growth inhibition,[2]; at 33.0 µM,46%
same,growth inhibition,[2]; at 100.0 µM,41%
same,growth inhibition,[3]; at 1.2 µM,60%
same,growth inhibition,[3]; at 3.7 µM,65%
same,growth inhibition,[3]; at 11.0 µM,87% (active)
same,growth inhibition,[3]; at 33.0 µM,94% (active)
same,growth inhibition,[3]; at 100.0 µM,97% (active)
same,growth inhibition,[4]; at 1.2 µM,45%
same,growth inhibition,[4]; at 3.7 µM,33%
same,growth inhibition,[4]; [17],29%
same,growth inhibition,[4]; at 11.0 µM,57%
same,growth inhibition,[4]; at 33.0 µM,91% (active)
same,growth inhibition,[4]; [18],96% (active)
same,growth inhibition,[4]; at 50.0 µM,99.1% (active)
same,growth inhibition,[4]; at 100.0 µM,97% (active)
same,growth inhibition,[5]; at 1.2 µM,67%
same,growth inhibition,[5]; at 3.7 µM,56%
same,growth inhibition,[5]; [17],35%
same,growth inhibition,[5]; at 11.0 µM,84% (active)
same,growth inhibition,[5]; at 33.0 µM,96% (active)
same,growth inhibition,[5]; [18],96% (active)
same,growth inhibition,[5]; at 50.0 µM,99.5% (active)
same,growth inhibition,[5]; at 100.0 µM,98% (active)
same,growth inhibition,[6]; at 1.2 µM,66%
same,growth inhibition,[6]; at 3.7 µM,50%
same,growth inhibition,[6]; at 11.0 µM,85% (active)
same,growth inhibition,[6]; at 33.0 µM,97% (active)
same,growth inhibition,[6]; at 100.0 µM,99% (active)
same,growth inhibition,[7]; [17],49%
same,growth inhibition,[7]; [18],96% (active)
same,growth inhibition,[7]; at 50.0 µM,99.5% (active)
same,growth inhibition,[8]; at 1.2 µM,75% (active)
same,growth inhibition,[8]; at 3.7 µM,77% (active)
same,growth inhibition,[8]; at 11.0 µM,89% (active)
same,growth inhibition,[8]; at 33.0 µM,95% (active)
same,growth inhibition,[8]; at 100.0 µM,95% (active)
same,growth inhibition,[9]; [17],44%
same,growth inhibition,[9]; [18],96% (active)
same,growth inhibition,[9]; at 50.0 µM,99.2% (active)
same,growth inhibition,[10]; at 1.2 µM,60%
same,growth inhibition,[10]; at 3.7 µM,45%
same,growth inhibition,[10]; [17],2%
same,growth inhibition,[10]; at 11.0 µM,76% (active)
same,growth inhibition,[10]; at 33.0 µM,95% (active)
same,growth inhibition,[10]; [18],97% (active)
same,growth inhibition,[10]; at 50.0 µM,99.4% (active)
same,growth inhibition,[10]; at 100.0 µM,97% (active)
same,growth inhibition,[11]; at 1.2 µM,51%
same,growth inhibition,[11]; at 3.7 µM,55%
same,growth inhibition,[11]; at 11.0 µM,84% (active)
same,growth inhibition,[11]; at 33.0 µM,93% (active)
same,growth inhibition,[11]; at 100.0 µM,98% (active)
same,growth inhibition,[12]; at 1.2 µM,61%
same,growth inhibition,[12]; at 3.7 µM,62%
same,growth inhibition,[12]; at 11.0 µM,80% (active)
same,growth inhibition,[12]; at 33.0 µM,96% (active)
same,growth inhibition,[12]; at 100.0 µM,98% (active)
same,growth inhibition,[13]; [17],42%
same,growth inhibition,[13]; [18],97% (active)
same,growth inhibition,[13]; at 50.0 µM,99% (active)
same,growth inhibition,[14]; at 1.2 µM,42%
same,growth inhibition,[14]; at 3.7 µM,45%
same,growth inhibition,[14]; at 11.0 µM,76% (active)
same,growth inhibition,[14]; at 33.0 µM,94% (active)
same,growth inhibition,[14]; at 100.0 µM,97% (active)
Cn1c(-c2ccc(/C=N\N3CCN(/N=C/c4ccc(-c5c[n+]6ccsc6n5C)cc4)CC3)cc2)c[n+]2ccsc12,growth inhibition,[1]; at 1.2 µM,14%
same,growth inhibition,[1]; at 3.7 µM,19%
same,growth inhibition,[1]; at 11.0 µM,20%
same,growth inhibition,[1]; at 33.0 µM,16%
same,growth inhibition,[1]; at 100.0 µM,75% (active)
same,growth inhibition,[15]; at 1.2 µM,5%
same,growth inhibition,[15]; at 3.7 µM,18%
same,growth inhibition,[15]; at 11.0 µM,14%
same,growth inhibition,[15]; at 33.0 µM,17%
same,growth inhibition,[15]; at 100.0 µM,71% (active)
same,growth inhibition,[4]; at 1.2 µM,21%
same,growth inhibition,[4]; at 3.7 µM,33%
same,growth inhibition,[4]; [17],12%
same,growth inhibition,[4]; at 11.0 µM,21%
same,growth inhibition,[4]; at 33.0 µM,11%
same,growth inhibition,[4]; [18],29%
same,growth inhibition,[4]; at 50.0 µM,18%
same,growth inhibition,[4]; at 100.0 µM,76% (active)
same,growth inhibition,[5]; at 1.2 µM,50%
same,growth inhibition,[5]; at 3.7 µM,51%
same,growth inhibition,[5]; [17],14%
same,growth inhibition,[5]; at 11.0 µM,57%
same,growth inhibition,[5]; at 33.0 µM,41%
same,growth inhibition,[5]; [18],53%
same,growth inhibition,[5]; at 50.0 µM,30.4%
same,growth inhibition,[5]; at 100.0 µM,82% (active)
same,growth inhibition,[6]; at 1.2 µM,16%
same,growth inhibition,[6]; at 3.7 µM,10%
same,growth inhibition,[6]; at 11.0 µM,9%
same,growth inhibition,[6]; at 33.0 µM,14%
same,growth inhibition,[6]; at 100.0 µM,59%
same,growth inhibition,[7]; [17],18%
same,growth inhibition,[7]; [18],58%
same,growth inhibition,[7]; at 50.0 µM,25.1%
same,growth inhibition,[8]; at 1.2 µM,40%
same,growth inhibition,[8]; at 3.7 µM,48%
same,growth inhibition,[8]; at 11.0 µM,49%
same,growth inhibition,[8]; at 33.0 µM,52%
same,growth inhibition,[8]; at 100.0 µM,76% (active)
same,growth inhibition,[9]; [17],18%
same,growth inhibition,[9]; [18],18%
same,growth inhibition,[9]; at 50.0 µM,70.5% (active)
same,growth inhibition,[10]; at 1.2 µM,17%
same,growth inhibition,[10]; at 3.7 µM,26%
same,growth inhibition,[10]; [17],17%
same,growth inhibition,[10]; at 11.0 µM,25%
same,growth inhibition,[10]; at 33.0 µM,40%
same,growth inhibition,[10]; [18],35%
same,growth inhibition,[10]; at 50.0 µM,16.4%
same,growth inhibition,[10]; at 100.0 µM,78% (active)
same,growth inhibition,[11]; at 1.2 µM,-43%
same,growth inhibition,[11]; at 3.7 µM,-40%
same,growth inhibition,[11]; at 11.0 µM,-31%
same,growth inhibition,[11]; at 33.0 µM,0%
same,growth inhibition,[11]; at 100.0 µM,90% (active)
same,growth inhibition,[16]; at 1.2 µM,33%
same,growth inhibition,[16]; at 3.7 µM,32%
same,growth inhibition,[16]; at 11.0 µM,19%
same,growth inhibition,[16]; at 33.0 µM,47%
same,growth inhibition,[16]; at 100.0 µM,74% (active)
same,growth inhibition,[12]; at 1.2 µM,29%
same,growth inhibition,[12]; at 3.7 µM,32%
same,growth inhibition,[12]; at 11.0 µM,32%
same,growth inhibition,[12]; at 33.0 µM,46%
same,growth inhibition,[12]; at 100.0 µM,88% (active)
same,growth inhibition,[13]; [17],34%
same,growth inhibition,[13]; [18],73% (active)
same,growth inhibition,[13]; at 50.0 µM,-10.8%
same,growth inhibition,[14]; at 1.2 µM,19%
same,growth inhibition,[14]; at 3.7 µM,34%
same,growth inhibition,[14]; at 11.0 µM,24%
same,growth inhibition,[14]; at 33.0 µM,62%
same,growth inhibition,[14]; at 100.0 µM,89% (active)
